Data as given in PubChem BioAssay.
For part of these data: Measured potencies and affinities stand elsewhere. Activity calls are given as the source filed them.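 How the source made its calls, unless noted: active means calcium signal cut by more than 3 SD below the full-agonist control yet still positive, in both repeats and the earlier primary screen; inactive means the rest.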

Assays:
[1] = system: TRPC4 beta (transient receptor potential cation channel C4), mouse; assay: TRPC4 cation channel opening, retest – cell-based, Fluo4 calcium, HEK293 TRPC4beta/mu-opioid, duplicates, 10 µM, confirmation (AID 2426;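 active means fluorescence ratio normalized to control raised more than 50% in primary screen plus both repeat runs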;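 on activation: percent rise of integrated ratio over buffer wells lacking compound which define 0%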); conditions: Fluo4 calcium fluorescence, at 10 µM; stronger effect = higher value
[2] = system: transient receptor potential cation channel C4 beta (TRPC4), mouse; assay: TRPC4 cation channel opening, second retest – cell-based, second round, Fluo4, HEK293 TRPC4beta/mu-opioid, 1 µM, confirmation (AID 2461;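 active means primary screen active and over 50% activation in each of two duplicate runs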;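 on activation: 0% = wells without test compound as baseline of integrated fluorescence ratio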); conditions: Fluo4 calcium fluorescence, at 1 µM; stronger effect = higher value
[3] = system: TRPC4 (transient receptor potential cation channel C4 beta), mouse; assay: potentiation of DAMGO EC20 TRPC4 response – cell-based, second round, Fluo-4, HEK293 TRPC4beta/mu-opioid, 1 µM, confirmation (AID 2554;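 active means primary screen hit whose fluorescence ratio, in both repeats, exceeds the weak agonist control mean by 3 SD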); conditions: DAMGO EC20, Fluo-4 calcium flux, at 1 µM; stronger effect = higher value
[4] = system: TRPC4 beta (transient receptor potential cation channel C4), mouse; assay: potentiation of DAMGO EC20 TRPC4 response – cell-based, Fluo-4, HEK293 TRPC4beta/mu-opioid, confirmation (AID 2555;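 active means primary screen hit whose calcium fluorescence ratio, in both repeats, exceeds the weak agonist control mean by 3 SD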); conditions: DAMGO EC20, Fluo-4 calcium flux, at 10 µM; stronger effect = higher value
[5] = target: Short transient receptor potential channel 4 (Mus musculus) (UniProt Q9QUQ5); assay: blockers of DAMGO-evoked TRPC4 calcium flux – cell-based, Fluo4, HEK293 TRPC4beta/mu-opioid, confirmation (AID 2636); conditions: at 10 µM; stronger effect = higher value
Short transient receptor potential channel 4 (Mus musculus), sequence (Q9QUQ5 whole entry, looked up): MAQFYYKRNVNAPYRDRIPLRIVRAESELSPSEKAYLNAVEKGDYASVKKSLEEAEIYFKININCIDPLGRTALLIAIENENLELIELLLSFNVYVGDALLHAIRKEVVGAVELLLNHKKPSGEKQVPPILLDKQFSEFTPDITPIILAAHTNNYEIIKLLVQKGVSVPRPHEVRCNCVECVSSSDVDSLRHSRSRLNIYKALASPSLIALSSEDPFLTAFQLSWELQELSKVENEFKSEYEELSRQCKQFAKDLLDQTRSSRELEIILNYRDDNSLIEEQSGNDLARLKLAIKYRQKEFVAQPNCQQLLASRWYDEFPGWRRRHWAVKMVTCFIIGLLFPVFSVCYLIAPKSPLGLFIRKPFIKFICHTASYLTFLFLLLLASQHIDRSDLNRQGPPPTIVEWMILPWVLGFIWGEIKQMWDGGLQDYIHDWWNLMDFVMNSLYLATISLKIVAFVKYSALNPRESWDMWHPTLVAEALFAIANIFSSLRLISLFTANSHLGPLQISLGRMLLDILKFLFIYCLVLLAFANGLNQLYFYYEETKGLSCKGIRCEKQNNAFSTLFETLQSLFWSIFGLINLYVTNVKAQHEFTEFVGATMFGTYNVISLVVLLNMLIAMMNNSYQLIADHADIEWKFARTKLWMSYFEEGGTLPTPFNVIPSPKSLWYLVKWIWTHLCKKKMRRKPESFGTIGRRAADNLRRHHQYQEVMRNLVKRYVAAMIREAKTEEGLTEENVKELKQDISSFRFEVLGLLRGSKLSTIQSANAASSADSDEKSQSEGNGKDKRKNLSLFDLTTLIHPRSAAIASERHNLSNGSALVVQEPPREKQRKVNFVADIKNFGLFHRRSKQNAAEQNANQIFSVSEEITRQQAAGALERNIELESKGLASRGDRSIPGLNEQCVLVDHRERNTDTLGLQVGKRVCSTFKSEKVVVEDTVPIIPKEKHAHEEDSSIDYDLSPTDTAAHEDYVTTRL

[6] = target: Short transient receptor potential channel 4 (Mus musculus) (UniProt Q9QUQ5); assay: blockers of DAMGO-evoked TRPC4 calcium flux – cell-based, second round, Fluo4, HEK293 TRPC4beta/mu-opioid, 1 µM, confirmation (AID 2637;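 active means calcium signal ratio cut to more than 3 SD under the fully stimulated control mean yet still positive, in both repeats and the primary screen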); conditions: at 1 µM; stronger effect = higher value
[7] = target: Short transient receptor potential channel 4 (Mus musculus) (UniProt Q9QUQ5); assay: potentiation of DAMGO-evoked TRPC4 calcium signal – cell-based, HEK293 TRPC4/mu-opioid, Fluo-4 calcium, EC20 DAMGO, dose response (AID 434941;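 active means earlier screen potentiator hit that boosts the TRPC4 ion channel at some dose, with a dose response; inactive means no potentiation, no dose response, or not a prior hit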;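 further: calcium entry triggered by an EC20 dose of DAMGO at the co-expressed mu-opioid receptor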)
[8] = target: Short transient receptor potential channel 4 (Mus musculus) (UniProt Q9QUQ5); assay: block of DAMGO-driven TRPC4 calcium entry – cell-based, HEK293 TRPC4/mu-opioid, Fluo-4 calcium, dose response (AID 434942;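 active means primary screen inhibitor hit that blocks the TRPC4 channel at some tested dose, yielding a dose curve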)
[9] = target: Short transient receptor potential channel 6 (Mus musculus) (UniProt Q61143); assay: TRPC6 blockade by TRPC4 inhibitor hits – cell-based, HEK293, membrane potential dye, duplicate, selectivity assay for TRPC4 inhibitor project, confirmation (AID 434948;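 active means active in primary screen and both duplicates, each dropping signal beyond three positive-control SD with fluorescence still positive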); conditions: HEK293 TRPC6, membrane potential dye fluorescence, at 10 µM, stimulated with maximal-effect acetylcholine; stronger effect = higher value
Short transient receptor potential channel 6 (Mus musculus), sequence (Q61143 whole entry, looked up): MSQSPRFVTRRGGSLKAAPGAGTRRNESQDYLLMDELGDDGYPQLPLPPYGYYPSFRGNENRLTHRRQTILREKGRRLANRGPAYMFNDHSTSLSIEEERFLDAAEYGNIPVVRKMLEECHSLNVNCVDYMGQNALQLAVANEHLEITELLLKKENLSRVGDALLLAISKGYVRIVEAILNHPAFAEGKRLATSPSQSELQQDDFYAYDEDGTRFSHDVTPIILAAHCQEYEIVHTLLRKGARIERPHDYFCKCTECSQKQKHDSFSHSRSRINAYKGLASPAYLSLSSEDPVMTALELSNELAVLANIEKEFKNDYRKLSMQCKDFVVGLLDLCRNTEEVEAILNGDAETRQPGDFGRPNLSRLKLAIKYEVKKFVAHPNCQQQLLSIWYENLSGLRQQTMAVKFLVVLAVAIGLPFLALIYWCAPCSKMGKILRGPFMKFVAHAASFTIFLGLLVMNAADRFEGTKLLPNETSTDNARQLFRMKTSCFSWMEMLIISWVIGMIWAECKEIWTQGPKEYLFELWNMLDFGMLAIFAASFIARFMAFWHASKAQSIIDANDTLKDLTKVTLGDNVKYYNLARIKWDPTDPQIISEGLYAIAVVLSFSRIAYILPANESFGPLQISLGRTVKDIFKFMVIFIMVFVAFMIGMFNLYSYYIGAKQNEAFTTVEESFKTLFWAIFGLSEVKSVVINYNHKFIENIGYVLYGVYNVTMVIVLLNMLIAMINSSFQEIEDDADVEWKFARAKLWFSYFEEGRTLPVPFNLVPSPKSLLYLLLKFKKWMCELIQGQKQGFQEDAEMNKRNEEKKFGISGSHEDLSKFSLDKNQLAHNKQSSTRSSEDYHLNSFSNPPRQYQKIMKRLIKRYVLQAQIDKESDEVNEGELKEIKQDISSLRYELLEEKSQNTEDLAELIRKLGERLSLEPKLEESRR

[10] = target: Short transient receptor potential channel 6 (Mus musculus) (UniProt Q61143); assay: TRPC6 opening by TRPC4 activator hits – cell-based, HEK293, membrane potential dye, duplicate, selectivity assay for TRPC4 activator project, confirmation (AID 434950;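 active means membrane potential signal rise above negative control mean plus 3 SD in both duplicates, also active in the earlier TRPC4 screen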;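 on activation: 0% = buffer only wells and 100% = acetylcholine maximal-effect wells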); conditions: HEK293 TRPC6, membrane potential fluorescence, at 10 µM; activation: stronger effect = higher value; outcome: activation
[11] = target: Short transient receptor potential channel 6 (Mus musculus) (UniProt Q61143); assay: positive modulators of mouse TRPC6 channel – HEK293 cells, membrane potential dye, duplicate, selectivity assay for TRPC4 potentiator project, confirmation (AID 434952;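 active means compound raising the membrane signal above positive-control mean plus 3 SD in both repeats, and a primary screen hit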); conditions: HEK293 TRPC6, membrane potential dye fluorescence, at 10 µM, maximal acetylcholine added after compound; stronger effect = higher value
[12] = target: Short transient receptor potential channel 4 (Mus musculus) (UniProt Q9QUQ5); assay: calcium flux activators in TRPC4/5HT1a cells, counter-screen for TRPC4 activator project, cell-based, second counter screen, HEK293 TRPC4/5HT1a, Fluo-4 (AID 434977;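 active means calcium signal rise above buffer-control mean plus 5 SD in both duplicates, and also a hit in the primary screen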;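 on activation: plate controls were assay buffer for no effect and maximal serotonin response for full effect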); conditions: Fluo-4 calcium flux, at 10 µM; stronger effect = higher value
[13] = serotonin-gated TRPC4 signal block – cell-based, second counter screen, HEK293 TRPC4/5HT1a, Fluo-4, counter-screen for TRPC4 inhibitor project, confirmation (AID 434978;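 active means primary screen active whose calcium signal fell more than 3 SD beyond the full-serotonin control mean in both duplicate plates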;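 further: serotonin given first at submaximal then at maximal dose after compound preincubation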); conditions: Fluo-4 calcium flux, at 10 µM, serotonin added to trigger calcium flux; stronger effect = higher value
[14] = system: TRPC4 (mouse), co-expressed with 5HT1a in HEK293; assay: enhancement of serotonin-evoked TRPC4 response – cell-based, second counter screen, HEK293 TRPC4/5HT1a, Fluo-4, counter-screen for TRPC4 potentiator project, confirmation (AID 434979;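 active means signal rise over 3 SD above mean of control wells given weak agonist, in both repeats and first screen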); conditions: Fluo-4 calcium flux, at 10 µM, serotonin added at its EC20 dose; stronger effect = higher value
[15] = nonspecific calcium rise without TRPC4 – cell-based, HEK293 mu-opioid receptor line, counter-screen for TRPC4 activator project, confirmation (AID 449723;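 active means hit in primary screen, with calcium signal over 5 SD above buffer well mean in both duplicates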;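 further: counter screen cells carry the mu-opioid receptor alone and lack TRPC4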); conditions: HEK293 mu-opioid cells, Fluo-4 calcium fluorescence, at 10 µM; stronger effect = higher value
[16] = nonspecific potentiation of DAMGO calcium response – cell-based, HEK293 mu-opioid receptor line, counter-screen for TRPC4 allosteric potentiator project, confirmation (AID 449724;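 active means calcium signal rise more than 3 SD above the low-dose agonist control mean, in both duplicate plates and the primary screen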); conditions: HEK293 mu-opioid receptor cells, Fluo-4 calcium flux, at 10 µM, compound added before EC20 DAMGO stimulus; stronger effect = higher value
[17] = target: Short transient receptor potential channel 4 (Mus musculus) (UniProt Q9QUQ5); assay: calcium entry via TRPC4 opening agents – cell-based, HEK293 TRPC4/mu-opioid, Fluo-4 calcium, dose response (AID 434937;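 active means primary screen activator hit with a dose response curve and TRPC4 channel activation at any tested dose; inactive means no activation, no dose response, or not a primary hit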)

CCC1CCCCN1S(=O)(=O)c1ccc(C(=O)N(CCCN(C)C)c2nc3cc4c(cc3s2)OCO4)cc1 (stereo not given)
active: activation [1] 191% | activation [12] 23.1%
inactive: outcome [2] | outcome [3] | outcome [4] | outcome [5] | outcome [6] | outcome [7] | outcome [8] | outcome [9] | outcome [10] | outcome [11] | outcome [13] | outcome [14] | outcome [15] | outcome [16]

O=[N+]([O-])c1cc(C(F)(F)F)ccc1NC1CCN(Cc2ccccc2)C1 (stereo not given)
inactive: outcome [1] | outcome [2] | outcome [3] | outcome [4] | outcome [5] | outcome [6] | outcome [17] | outcome [8] | outcome [9] | outcome [10] | outcome [11] | outcome [12] | outcome [13] | outcome [15] | outcome [16]
active: potentiation [14] 23.9%

COCC1CCN(Cc2cn(-c3ccccc3F)nc2-c2cc(C)sc2C)CC1
inactive: outcome [2] | outcome [3] | outcome [4] | outcome [5] | outcome [6] | outcome [7] | outcome [8] | outcome [9] | outcome [11] | outcome [12] | outcome [13] | outcome [14] | outcome [15] | outcome [16]
active: activation [1] 95% | activation [10] 69.5%

CCCCN(CC)CCCNC(=O)Cn1nc(Cc2cccnc2)c2ccccc2c1=O
inactive: outcome [2] | outcome [3] | outcome [4] | outcome [5] | outcome [6] | outcome [7] | outcome [8] | outcome [9] | outcome [10] | outcome [11] | outcome [13] | outcome [14] | outcome [15] | outcome [16]
active: activation [1] 86% | activation [12] 28.3%

COc1ccc(F)cc1CN1CCN(C(=O)CCC(=O)Nc2nnc(C(C)C)s2)CC1
inactive: outcome [1] | outcome [2] | outcome [3] | outcome [4] | outcome [5] | outcome [6] | outcome [7] | outcome [8] | outcome [9] | outcome [11] | outcome [12] | outcome [13] | outcome [14] | outcome [15] | outcome [16]
active: activation [10] 41.5%

CCOC(=O)C1(CCOc2ccccc2)CCN(Cc2cc(OC)ccc2OC)CC1
active: activation [1] 68% | activation [10] 118%
inactive: outcome [2] | outcome [3] | outcome [4] | outcome [5] | outcome [6] | outcome [7] | outcome [8] | outcome [9] | outcome [11] | outcome [12] | outcome [13] | outcome [14] | outcome [15] | outcome [16]

CCCn1ncc(CN2CCC(n3nccc3NC(=O)CCc3ccccc3)CC2)c1C
active: activation [1] 132% | activation [2] 115% | activation [10] 36.5%
inactive: outcome [3] | outcome [4] | outcome [5] | outcome [6] | outcome [7] | outcome [8] | outcome [9] | outcome [11] | outcome [12] | outcome [13] | outcome [14] | outcome [15] | outcome [16]

O=C(CC1C(=O)NCCN1Cc1ccccc1C(F)(F)F)NCCc1ccccn1 (stereo not given)
inactive: outcome [2] | outcome [3] | outcome [4] | outcome [5] | outcome [6] | outcome [7] | outcome [8] | outcome [9] | outcome [10] | outcome [11] | outcome [13] | outcome [14] | outcome [15] | outcome [16]
active: activation [1] 106% | activation [12] 26.7%

CC(=O)c1c(C)nn(CC(=O)NC2CCCN(Cc3ccc(CC(C)C)cc3)C2)c1C (stereo not given)
active: activation [1] 122% | activation [10] 34.5% | activation [12] 50.2%
inactive: outcome [2] | outcome [3] | outcome [4] | outcome [5] | outcome [6] | outcome [7] | outcome [8] | outcome [9] | outcome [11] | outcome [13] | outcome [14] | outcome [15] | outcome [16]

COC(=O)c1cc(N2CCNCC2)nc2ccccc12
inactive: outcome [1] | outcome [2] | outcome [3] | outcome [5] | outcome [6] | outcome [7] | outcome [8] | outcome [9] | outcome [10] | outcome [11] | outcome [13] | outcome [15] | outcome [16]
active: potentiation [4] 47% | activation [12] 18.6% | potentiation [14] 13.8%

Cc1ccc(NC(=S)NC2CC3CCC(C2)N3Cc2ccco2)c(C)c1 (stereo not given)
active: activation [1] 116% | activation [12] 25.9%
inactive: outcome [2] | outcome [3] | outcome [4] | outcome [5] | outcome [6] | outcome [7] | outcome [8] | outcome [9] | outcome [10] | outcome [11] | outcome [13] | outcome [14] | outcome [15] | outcome [16]

CCN(Cc1ccccc1)S(=O)(=O)c1ccc(C(=O)N(CCCN(C)C)c2nc3c(F)cccc3s2)cc1
inactive: outcome [2] | outcome [3] | outcome [4] | outcome [5] | outcome [6] | outcome [7] | outcome [8] | outcome [9] | outcome [10] | outcome [11] | outcome [12] | outcome [13] | outcome [14] | outcome [15] | outcome [16]
active: activation [1] 76%

CCCN(CCC)CCCNC(=O)CNC(=O)c1nn(-c2ccc(OC)cc2)c(=O)c2ccccc12
inactive: outcome [2] | outcome [3] | outcome [4] | outcome [5] | outcome [6] | outcome [7] | outcome [8] | outcome [9] | outcome [10] | outcome [11] | outcome [13] | outcome [14] | outcome [15] | outcome [16]
active: activation [1] 65% | activation [12] 24.9%

O=C1NCN(c2ccccc2)C12CCN(CCCC(c1ccc(F)cc1)c1ccc(F)cc1)CC2
active: activation [10] 31%
inactive: outcome [1] | outcome [2] | outcome [3] | outcome [4] | outcome [5] | outcome [6] | outcome [7] | outcome [8] | outcome [9] | outcome [11] | outcome [12] | outcome [13] | outcome [14] | outcome [15] | outcome [16]

Cc1noc(C)c1S(=O)(=O)N1CCC(C(=O)NCCCN2CC(C)CC(C)C2)CC1 (stereo not given)
active: activation [1] 99% | activation [2] 75% | activation [12] 28.5%
inactive: outcome [3] | outcome [4] | outcome [5] | outcome [6] | outcome [7] | outcome [8] | outcome [9] | outcome [10] | outcome [11] | outcome [13] | outcome [14] | outcome [15] | outcome [16]
